Shown are actives, neighbours in structure and some others; about 9.9% of the full set was active somewhere.
JMJD2E inh: JMJD2E (human) inhibition; Potency, µM (doses to about 57.1 µM), hits mostly inhibitors; B2RXH2; hit rate 1.6% among 230,000; JMJD2E catalytic domain, FDH-coupled NADH fluorescence (FDH is formaldehyde dehydrogenase); also: nearly all actives have a fitted effect of over 50% in size
Tau fibril FP: tau fibrillization inhibition (FP). P10636. K18 P301L tau heparin fibrillization, Alexa594 FP, 6 h. Potency, µM (doses to about 57.7 µM), hits mostly inhibitors. hit rate 0.39% among 280,000; also: nearly all actives have a fitted effect of over 55% in size
Target sequence (P10636 561-689 P618L limits assumed): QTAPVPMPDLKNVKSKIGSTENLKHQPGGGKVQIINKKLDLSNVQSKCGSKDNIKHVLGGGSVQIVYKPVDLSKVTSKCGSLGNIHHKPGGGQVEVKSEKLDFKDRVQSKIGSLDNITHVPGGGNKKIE
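Quantitative HTS format: compounds meet 15 uM recombinant K18 P301L tau and Alexa 594-tau tracer in 100 mM sodium acetate pH 7; 20 uM heparin triggers fibrillization at 37 C over 6 hr; FP gives the signal.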
Tau fluor counter: counter-screen for tau fibril formation inhibitors | tau K18 P301L Alexa594 fluorescence, heparin fibrillization | Potency, µM (highest dose often 57.7 µM) | hit rate 0.93% among 280,000 | AID 1463; also: nearly all actives have a fitted effect of over 55% in size
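Human K18 P301L tau (15 uM unlabeled plus 0.24 uM Alexa 594-labeled, final) in 100 mM sodium acetate pH 7 was mixed with compound and 20 uM heparin and incubated 6 hr at 37 C.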
ALDH1A1 block: blocks purified human ALDH1A1 activity. AID 1030. Purified ALDH1A1, NADH fluorescence, propionaldehyde substrate. Potency, µM (series often up to 75.3 µM), actives largely listed as inhibitors. hit rate 7.3% among 220,000; active = well fitted inhibition curve with a large enough effect, not every such curve was filed as active; inconclusive = small, poorly fitted or top-dose-only effect, or another doubt; inactive = no such curve, though single readings can be large or run the other way
HPGD block: blocks human HPGD enzyme activity; P15428; purified HPGD, NADH fluorescence kinetic, PGE2 substrate; Potency, µM, hits mostly inhibitors; hit rate 4.3% among 150,000; AID 894; active = well fitted inhibition curve with a large enough effect, not every such curve was filed as active; inconclusive = small, poorly fitted or top-dose-only effect, or another doubt; inactive = no such curve, though single readings can be large or run the other way
Target sequence (P15428 whole entry, looked up): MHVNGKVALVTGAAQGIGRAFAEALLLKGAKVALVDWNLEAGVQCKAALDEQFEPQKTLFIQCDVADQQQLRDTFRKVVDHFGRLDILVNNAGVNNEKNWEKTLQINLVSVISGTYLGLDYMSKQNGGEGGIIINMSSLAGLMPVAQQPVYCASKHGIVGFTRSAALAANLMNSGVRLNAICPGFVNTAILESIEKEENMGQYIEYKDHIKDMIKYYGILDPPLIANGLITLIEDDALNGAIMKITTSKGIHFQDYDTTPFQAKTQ
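NADH formation kinetics: reaction with 30 uM PGE2 and 1 mM NAD+ (final), 20 nM enzyme, Tris-HCl pH 8 with Tween 20, after 15 min compound preincubation at room temperature. Fluorescence change, last versus first of five reads.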
Tau ThT inhib: inhibitors of human tau fibril formation, thioflavin T binding; P10636; recombinant tau K18 P301L (four-repeat tau fragment), heparin-induced fibrillization, ThT fluorescence; Potency, µM (doses to about 57.4 µM), most hits filed as inhibitors; hit rate 2.1% among 270,000; AID 1460; also: nearly all actives have a fitted effect of over 55% in size
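In this qHTS, human K18 P301L tau is incubated with compound and heparin for 6 hr at 37 C, and Thioflavin T fluorescence then reports fibril load.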
Numbers stand for hits; n = inactive; u = inconclusive; x = no result shown; [ ] = another dose, or the depositor's remark. Unless noted, calls follow the shape of the dose curve; as a rule, active = well fitted curve in the direction sought with a large enough effect; inconclusive = small, poorly fitted or top-dose-only effect, or another doubt; inactive = no such curve, though single readings can be large; an effect the other way counts as inactive or inconclusive.

SMILES	JMJD2E inh	Tau fibril FP	Tau fluor counter	ALDH1A1 block	HPGD block	Tau ThT inhib
CC(C)NC(=O)CCS(=O)(=O)c1cccc2nonc12	n	n	n	25.1µM	n	n
COc1ccc(OC)c(-n2nnnc2SCC(=O)NCc2ccc3c(c2)OCO3)c1	n	n	n	13µM	n	n
O=C(SCc1cccc2ccccc12)c1ccc(Cl)cc1	x	x	x	n[13.5 µM]	n	x
COc1ccc(C(=O)NC(=S)NCC2CCCO2)cc1 (stereo not given)	n	n	n	u	n	n
CCc1ccccc1N1CC(c2nnc(NC(=O)c3ccco3)s2)CC1=O (stereo not given)	x	n	n	x	x	n
COc1cccc(CNC(=O)CCS(=O)(=O)c2cccc3nonc23)c1	n	n	n	u	n	n
CCOc1ccccc1Nc1nc2ccccc2n1C(C)C	n	n	n	n	x	n
FC(F)(F)c1nc2nc(Cl)c(Cl)nc2n1CCCN1CCOCC1	x	x	x	n[13.5 µM]	u	x
COc1ccc(CCN(Cc2nc3ccccc3c(=O)[nH]2)C(=O)c2ccco2)cc1	n	n	n	n	n	n
O=C(O)/C=C\C(=O)Nc1ccc(N2CCN(c3ccc(Cl)cc3)CC2)cc1	n	u	u	11µM	x	3.5µM
O=C1c2ccccc2-c2ccc(N=[N+]([O-])c3ccc4c(c3)C(=O)c3ccccc3-4)cc21	x	x	x	n[13.5 µM]	n	x
O=C(NC(=S)Nc1ccc2c(c1)OCO2)c1ccccc1	n	n	n	5µM	10µM	u
CSc1nnnn1-c1ccc(C(=O)O)cc1	n	n	n	n	x	n
NCC(=O)NC1(C(=O)O)CCCC1	x	x	x	n[13.5 µM]	n	x
CCOC(=O)N/N=C/c1cn(CCCOc2ccc(C)cc2)c2ccccc12	n	n	u	u	n	u
COc1cccc(Cc2nc3ccccc3nc2SCC(=O)NCc2ccc(C)cc2)c1	x	n	n	x	x	n
CCN(CC)c1ccc(NC(=O)C2CCN(c3nnc(-n4cccc4)s3)CC2)c(C)c1	x	n	n	x	x	u
CC(C)C(c1nnnn1C1CCCC1)N(C)C1CCCCC1 (stereo not given)	n	n	n	28µM	n	n
COC(=O)CN1C(=O)N/C(=C/c2ccc(C)o2)C1=O	u	u	n	17.8µM	x	u
CCNC(=O)/C(=C/c1ccco1)NC(=O)/C=C/c1ccccc1	n	n	n	u	18µM	n
COC(=O)N1CCC2(CCCN(C(=O)Nc3ccccc3)C2)CC1	x	x	x	n	n	x
COc1ccc(-c2cc3nc(C)c(CCC(=O)NCc4ccccc4Cl)c(C)n3n2)c(OC)c1	x	u	n	x	x	n
CCC(=O)Nc1cc2c(C)cc(=O)oc2cc1C	u	n	n	u	u	n
O=C(/C=C/c1ccc(O)cc1)c1ccc(NC2=C(N3CCCCC3)C(=O)c3ccccc3C2=O)cc1	17.8µM	u	12.6µM[quencher]	8.91µM	n	7.94µM
Cc1c(Cl)ccc2c(C(=O)NCCN3CCCCC3)cc(-c3ccccn3)nc12	n	n	n	n	x	n
SMILES	JMJD2E inh	Tau fibril FP	Tau fluor counter	ALDH1A1 block	HPGD block	Tau ThT inhib
O=C1[C@@H]2[C@@H]3C[C@@H]([C@H]4ON=C(c5ccc(Cl)cc5)[C@@H]34)[C@@H]2C(=O)N1C1CCCCC1	n	n	n	n	n	n
COc1ccc(-c2cc(C(=O)OCC(=O)c3ccc(C)cc3)c3cccc(Cl)c3n2)cc1	x	u	n	x	x	n
O=C(c1ccc2c(c1)OCCO2)N1CCCC(CNS(=O)(=O)c2cccs2)C1 (stereo not given)	n	n	n	2.2µM	x	n
Brc1ccc2nc(-c3c[nH]c4ccccc34)cn2c1	u	n	u	n	x	10µM
Cc1ccc(Cn2nnc3c(=O)[nH]c(C4CCN(C(=O)c5cccs5)CC4)nc32)cc1	n	n	n	n	14µM	n
Cc1ccc(S(=O)(=O)NCC2CCC(C(=O)NCc3ccc4c(c3)OCO4)CC2)cc1 (stereo not given)	n	n	n	7.08µM	n	n
CCc1ccc(NC(=O)C2CCCN2S(=O)(=O)c2cccc3nsnc23)cc1 (stereo not given)	x	n	n	x	x	n
COc1cc(/C=N/NC(=O)c2c(-c3ccccc3)noc2C)ccc1O	n	n	n	n	n	n
CCC(=O)[C@]12O[C@@]3(C4C(=O)OCCC41)N(CC)C(C)=C(C(=O)OC)C(c1ccccc1)N3C2=O (stereo not given in full)	x	n[11.6 µM]	n[11.6 µM]	n[13.5 µM]	x	n[11.5 µM]
COc1ccc(Nc2cc(C)c3cc(NC(=O)c4cc(OC)cc(OC)c4)ccc3n2)cc1	x	u	13µM[quencher]	x	x	11µM
CN(C)c1ncnc2ccc(-c3cccnc3)cc12	x	x	x	n	x	x
CCCCC(=O)Nc1sc2c(c1C(=O)OCC)CCC(C=O)=C2Cl	n	n	n	10µM	n	25.1µM
OCc1ccc(O)c2ncccc12	15.8µM	n	n	n	n	n
CC(=O)N1CCCc2cc(S(=O)(=O)NC(C(=O)NC(C)c3ccccc3)C(C)C)ccc21 (stereo not given)	n	n	n	3.2µM	n	n
Cn1cccc1C(=O)NC(=O)COC(=O)c1cc(S(=O)(=O)N2CCCCC2)ccc1Cl	u	n	u	n	x	n
CCc1ccc(-n2nc(C)c3c(C)cc(=O)n(CC(=O)Nc4ccccc4C(=O)OC)c32)cc1	x	n	n	x	x	n
Cc1ccc(S(=O)(=O)N(C)CC(=O)N2CCN(C(=O)c3ccco3)CC2)cc1	n	n	n	u	n	n
COc1ccccc1C(=O)NC(=S)Nc1ccc(N2CCCC2)cc1	n	n	u	n	n	u
NNC(=O)c1oc2ccccc2c1-n1cccc1	u	n	n	2.2µM	x	u
CC(C)CNC(=O)CCc1c[nH]c2ccccc12	n	u	n	n	x	u
Cc1ccc(NC(=S)Nc2cc(C(=O)O)ccc2N2CC3CC(C2)c2cccc(=O)n2C3)cc1C (stereo not given)	n	n	n	28µM	x	n
CCOC(=O)c1c(NC(=O)OC)sc(C(=O)N(CC)CC)c1C	n	n	n	u	28µM	n
Cc1ccc(C)c(NC(=S)c2ccccn2)c1	n	u	n	u	28µM	u
CNC(=S)N/N=C/c1cn(CCOc2cccc(OC)c2)c2ccccc12	u	n	u	u	16µM	u
COc1ccc(C(=O)COC(=O)c2ccccc2NS(=O)(=O)c2ccc(O)c([N+](=O)[O-])c2)cc1	n	n	n	u	x	15.8µM
SMILES	JMJD2E inh	Tau fibril FP	Tau fluor counter	ALDH1A1 block	HPGD block	Tau ThT inhib
CCCc1ccccc1OCCNC(=O)c1cc(=O)n(C)c(=O)n1C	n	n	n	n	x	n
COc1ccccc1N1C(=O)CC(Sc2ncccc2C(=O)O)C1=O (stereo not given)	n	n	n	n	n	n
O=C(Cc1c(Cl)cccc1Cl)Nc1cccnc1	n	n	n	n	x	n
O=C(Nc1cccc(Cl)c1)c1ccc(NCCCN2CCOCC2)c([N+](=O)[O-])c1	n	n	u	n	n	14µM
CCN(CC)S(=O)(=O)c1ccc(NC2c3ccccc3C(=O)N2CCN2CCOCC2)cc1 (stereo not given)	n	n	n	0.199µM	n	n
C=CCN1CCN(C(c2cc(OC)ccc2OC)c2nnnn2CC2CCCO2)CC1 (stereo not given)	n	n	n	28µM	n	n
